CYP2C9 act = human CYP2C9 activators, primary screen, biochemical, luminescence. recombinant CYP2C9, luciferin-H conversion; active compounds read high; factor 1 = untreated enzyme, 0 = blocked. Cytochrome P450 2C9 (Homo sapiens), P11712. activation factor at 5 µM. actives 1.4% (n = 96,000);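 active = activation factor of 2 or more for CYP2C9 at a 5 µM dose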;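 note: 0 = sulfaphenazole-blocked wells and 1 = vehicle-only wells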
CYP2C9 inh = blockers of cytochrome P450 2C9 activity – biochemical, luminescence, ADME assay, primary screen; P11712; CYP2C9 Supersomes, luciferin-H conversion; inhibition, % at 5 µM; actives 20% (n = 96,000); AID 777, 2007;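 active = blocking of liver enzyme CYP2C9 beyond about 50% at 5 µM, limit read from the data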
CYP2C19 act = human CYP2C19 activators, primary screen, biochemical, luminescence | Cytochrome P450 2C19 (Homo sapiens), P33261 | recombinant CYP2C19, luciferin-H EGE luminescence; active compounds read high; 0 = fully inhibited enzyme, 1 = untreated enzyme | activation factor at 5 µM | 96,000 tested, under 10 active | AID 1025, 2008;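 active = activation factor of at least 2 at 5 µM in the primary screen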;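 note: 0 = wells with 2.5 mM tranylcypromine and 1 = vehicle-only wells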
CYP2C19 inh = blockers of cytochrome P450 2C19 activity – biochemical, luminescence, ADME assay, primary screen. P33261. CYP2C19 Supersomes, luciferin-H EGE luminescence, 30 min. inhibition, % at 5 µM. actives 21% (n = 96,000);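 active = CYP2C19 inhibition above a set limit at 5 µM in the primary screen, cut at about 50% in these data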;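 note: plate controls were negative control wells for no effect and 2.5 mM tranylcypromine positive control for full effect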
PTK2B oligo ant = antagonists of Pyk2 self-association, primary screen, Q293 cells, FERM NanoBiT luminescence, HTS; Protein-tyrosine kinase 2-beta (Homo sapiens), Q14289; active compounds read low; z-score (the deposit names both 25 µM and 10 µM); actives 0.83% (n = 99,000);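 active = Z-score of -3 or lower, scaled per plate to the spread of control and sample wells; inactive = z-score above -3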;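 note: negative z-score means lost luminescence so less FERM oligomerization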
Target sequence (Q14289 whole entry, looked up): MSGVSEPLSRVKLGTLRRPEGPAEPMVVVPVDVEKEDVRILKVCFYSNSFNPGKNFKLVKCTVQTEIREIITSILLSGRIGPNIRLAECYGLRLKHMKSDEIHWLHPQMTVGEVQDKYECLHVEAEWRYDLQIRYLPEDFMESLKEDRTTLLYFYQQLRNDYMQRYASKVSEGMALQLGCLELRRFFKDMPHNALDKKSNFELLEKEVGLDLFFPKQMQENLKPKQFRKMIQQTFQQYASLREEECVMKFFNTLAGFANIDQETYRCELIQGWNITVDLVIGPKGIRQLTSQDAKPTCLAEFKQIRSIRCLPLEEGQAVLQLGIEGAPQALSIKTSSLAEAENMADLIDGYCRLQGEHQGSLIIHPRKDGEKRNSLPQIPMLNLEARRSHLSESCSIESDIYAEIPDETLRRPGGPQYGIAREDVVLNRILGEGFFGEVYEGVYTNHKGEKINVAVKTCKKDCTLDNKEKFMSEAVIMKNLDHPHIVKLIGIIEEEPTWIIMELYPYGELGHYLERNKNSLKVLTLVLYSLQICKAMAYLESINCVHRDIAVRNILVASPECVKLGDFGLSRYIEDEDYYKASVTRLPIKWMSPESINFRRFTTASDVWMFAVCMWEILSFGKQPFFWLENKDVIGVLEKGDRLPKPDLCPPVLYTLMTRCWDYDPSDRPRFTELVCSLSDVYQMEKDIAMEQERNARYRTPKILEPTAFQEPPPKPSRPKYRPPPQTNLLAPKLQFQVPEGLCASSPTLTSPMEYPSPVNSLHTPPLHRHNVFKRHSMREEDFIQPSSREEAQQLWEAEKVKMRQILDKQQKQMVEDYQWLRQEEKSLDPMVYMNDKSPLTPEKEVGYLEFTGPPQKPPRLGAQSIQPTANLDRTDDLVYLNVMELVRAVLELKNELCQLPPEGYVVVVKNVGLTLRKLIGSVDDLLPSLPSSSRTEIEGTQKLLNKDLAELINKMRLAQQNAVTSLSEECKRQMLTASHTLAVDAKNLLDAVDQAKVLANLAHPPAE
Cav3 T inh = Cav3.2 calcium influx blockers – cell-based, Fluo-4 calcium fluorescence, FDSS, MLSMR library, primary screen; Cav3.2-expressing cells; active compounds read low; B-score at 10 µM; AID 449739, 2010; actives 4% (n = 100,000);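 active = single-dose well whose peak fluorescence ratio is a statistical outlier from its plate by either plate-standardised score or position-corrected B-score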
* hit, by the source's call. Sampled rows, rich in hits. Any-hit rate of the full collection: about 27%.

Results for COc1ccccc1N1CCN(C(=O)c2ccc(CS(=O)(=O)c3ccccc3OC)o2)CC1 ?
CYP2C9 act: 0.2; CYP2C9 inh: 79*; CYP2C19 act: 0.7; CYP2C19 inh: 35; PTK2B oligo ant: 0.65; Cav3 T inh: 2.4

Results for O=C(NC1CCCCC1)C(c1ccccc1)N1CCCC1 (configuration not stated) ?
CYP2C9 act: 1.1; CYP2C9 inh: -9; CYP2C19 act: 0.3; CYP2C19 inh: 71*; PTK2B oligo ant: 0.02; Cav3 T inh: -0.14

How did CC(NC(=O)c1ccccc1)C(c1cccs1)N1CCOCC1 (configuration not stated) do in these assays?
CYP2C9 act: 0.6; CYP2C9 inh: 45; CYP2C19 act: 0.4; CYP2C19 inh: 57*; Cav3 T inh: -0.49

Results for O=C(Cn1ncc2c1-c1ccccc1OC2)Nc1cccc(Cl)c1 ?
CYP2C9 act: 0.6; CYP2C9 inh: 35; CYP2C19 act: 0.4; CYP2C19 inh: 56*; Cav3 T inh: -5*

How did CCc1ccccc1NC(=O)c1cc(-c2cccc(O)c2)on1 do in these assays?
CYP2C9 act: 4.8*; CYP2C9 inh: -379; CYP2C19 act: 1; CYP2C19 inh: 5; Cav3 T inh: -0.29

What do the screens show for `O=C(Nc1ccc(Cl)c(Cl)c1)Oc1ccc(NC(=O)c2ccco2)cc1`?
CYP2C9 act: 1.1; CYP2C9 inh: -13; CYP2C19 act: 1.1; CYP2C19 inh: -6; PTK2B oligo ant: 0.35; Cav3 T inh: 0.66

What do the screens show for `COc1ccccc1N1CCN(S(=O)(=O)c2ccccc2)CC1`?
CYP2C9 act: 0.1; CYP2C9 inh: 86*; CYP2C19 act: 0.1; CYP2C19 inh: 92*; PTK2B oligo ant: -1.7; Cav3 T inh: 0.57

What do the screens show for `O=C(CCC1CCCCC1)Nc1c2c(nn1-c1ccc(F)cc1)CS(=O)C2` (configuration not stated)?
CYP2C9 act: 0.8; CYP2C9 inh: 22; CYP2C19 act: 0; CYP2C19 inh: 98*; PTK2B oligo ant: 1.1; Cav3 T inh: -1.1

What do the screens show for `CC(C)c1nnc(NC(=O)CCC(=O)NCc2cccs2)s1`?
CYP2C9 act: 0.9; CYP2C9 inh: 9; CYP2C19 act: 1.1; CYP2C19 inh: -6; PTK2B oligo ant: 0.22; Cav3 T inh: -0.38

What do the screens show for `COc1ccc(/C(C)=N/N=C(\C)c2ccc(OC)cc2OC)c(OC)c1`?
PTK2B oligo ant: 0.39

What do the screens show for `Cc1csc(SCC(=O)c2c(N)n(C)c(=O)n(C)c2=O)n1`?
CYP2C9 act: 1; CYP2C9 inh: 4; CYP2C19 act: 0.9; CYP2C19 inh: 9; PTK2B oligo ant: 0.87

What do the screens show for `COc1ccc(NC(=O)CSc2nc3c(c(=O)[nH]2)CCC3)cc1OC`?
CYP2C9 act: 0.7; CYP2C9 inh: 28; CYP2C19 act: 0.9; CYP2C19 inh: 14; PTK2B oligo ant: -0.33; Cav3 T inh: 0.4

What do the screens show for `CCOC(=O)CSc1nnc(CNc2cccc(Cl)c2)n1C`?
PTK2B oligo ant: 0.06; Cav3 T inh: 1.1

What do the screens show for `Cc1cccc(-c2noc(Cc3ccc(Cl)cc3)n2)c1`?
CYP2C9 act: 0.4; CYP2C9 inh: 56*; CYP2C19 act: 0.2; CYP2C19 inh: 80*; PTK2B oligo ant: -0.65; Cav3 T inh: 0.068

What do the screens show for `CCOC(=O)C1CCN(C(c2cccnc2)c2c(NC(=O)c3ccco3)sc(C)c2C)CC1` (configuration not stated)?
CYP2C9 act: 0.2; CYP2C9 inh: 82*; CYP2C19 act: 0.4; CYP2C19 inh: 60*; PTK2B oligo ant: 0.73

Results for O=C(NCCOc1cccc(Cl)c1Cl)c1cc(-n2cnnc2)ccc1Cl ?
CYP2C9 act: 0.5; CYP2C9 inh: 54*; CYP2C19 act: 0.3; CYP2C19 inh: 70*; PTK2B oligo ant: 0.25; Cav3 T inh: 0.16

What do the screens show for `COc1ccc(C2CC(c3ccccc3)Nc3nc(NC(=O)c4ccco4)nn32)cc1` (configuration not stated)?
CYP2C9 act: 0.8; CYP2C9 inh: 24; CYP2C19 act: 0.8; CYP2C19 inh: 17; PTK2B oligo ant: -3.7*; Cav3 T inh: -1.3

Results for COCCN(C(=O)Cc1cccs1)C(C(=O)NCc1ccc(OC)cc1)c1ccccc1 (configuration not stated) ?
CYP2C9 act: 0.8; CYP2C9 inh: 17; CYP2C19 act: 0.9; CYP2C19 inh: 14; PTK2B oligo ant: -0.07; Cav3 T inh: -1.2

What do the screens show for `O=C1CCCN1c1ccc(S(=O)(=O)NCCc2ccc(Cl)cc2)cc1`?
CYP2C9 act: 0.2; CYP2C9 inh: 84*; CYP2C19 act: 0.2; CYP2C19 inh: 80*; PTK2B oligo ant: 0.77; Cav3 T inh: 0.34

What do the screens show for `CSCC[C@H](NC(=O)OC(C)(C)C)c1nnc(SCC(N)=O)o1`?
CYP2C9 act: 1; CYP2C9 inh: -1; CYP2C19 act: 0.9; CYP2C19 inh: 12; PTK2B oligo ant: 1.2; Cav3 T inh: 0.14

Results for O=C(NCCCn1ccnc1)c1cc2c(s1)CCCCC2 ?
CYP2C9 act: 0.3; CYP2C9 inh: 73*; CYP2C19 act: 0.1; CYP2C19 inh: 93*; PTK2B oligo ant: -0.02; Cav3 T inh: 0.26

How did Fc1cccc(F)c1CSc1nc2ccccc2[nH]1 do in these assays?
CYP2C9 act: 0.5; CYP2C9 inh: 49; CYP2C19 act: 0.5; CYP2C19 inh: 54*; PTK2B oligo ant: -0.42; Cav3 T inh: -0.0034

What do the screens show for `CC1=C2C(CCS2(=O)=O)CC2(C1)C(=O)OC(C)(C)OC2=O` (configuration not stated)?
CYP2C9 act: 1; CYP2C9 inh: 3; CYP2C19 act: 0.2; CYP2C19 inh: 82*; PTK2B oligo ant: -0.15; Cav3 T inh: 0.34

What do the screens show for `COc1ccccc1CNC(=O)c1csc(Cc2ccc(Cl)cc2)n1`?
CYP2C9 act: 0.4; CYP2C9 inh: 56*; CYP2C19 act: 0.4; CYP2C19 inh: 60*; PTK2B oligo ant: -2.9; Cav3 T inh: -8*

What do the screens show for `COc1ccc(S(=O)(=O)Nc2ccccc2C(=O)NC(C)C)cc1OC`?
CYP2C9 act: 1.5; CYP2C9 inh: -54; CYP2C19 act: 0.2; CYP2C19 inh: 81*; PTK2B oligo ant: -0.57; Cav3 T inh: 0.089
